# Measurements from the antibiotic and cytotoxicity screens of Wong et al. (2023).
# About 3,300 (8.5%) of roughly 39,000 compounds were called active. Many of the other results were omitted from the sample, so actives are more common in it than they were.
# System: HepG2
# Assay: cytotoxicity call (relative viability < 0.9)
# Conditions: 10 µM
row,Structure (SMILES),cytotoxicity call
1,O=C(O)CNc1ncccc1O,inactive
2,Cc1ccc(S(=O)(=O)Nc2ccc3c(c2)C(=O)N([C@@H](C)CO)C[C@H](C)[C@H](CN(C)Cc2ccc(C(F)(F)F)cc2)O3)cc1,inactive
3,c1cc([C@@H]2CNCCN2)[nH]n1,inactive
4,Cc1ccc(S(=O)(=O)N(C)C[C@H]2OCCCC[C@@H](C)Oc3ccc(NS(=O)(=O)c4ccc(F)cc4)cc3C(=O)N([C@H](C)CO)C[C@H]2C)cc1,inactive
5,O=C1c2ccccc2-c2nc(-c3ccccc3)cc3cccc1c23,inactive
6,C=CC(=O)Nc1cccc(C)c1Nc1ncc2cc(-c3c(Cl)c(OC)cc(OC)c3Cl)ccc2n1,active
7,COc1ccc(CN(C)C[C@@H]2OCCCC[C@@H](C)Oc3ccc(NC(=O)Nc4ccccc4)cc3C(=O)N([C@@H](C)CO)C[C@@H]2C)cc1,inactive
8,O=C(C1=C[C@H](c2ccc(Br)cc2)C[C@H](OCc2ccc(CO)cc2)O1)N1CCN(Cc2ccccc2)CC1,inactive
9,CCCCCCCCCCCCCCCCCCCCCCCCCCCCO,inactive
10,O=C(C[C@@H]1C[C@H]2c3cc(NC(=O)NC4CCCC4)ccc3O[C@H]2[C@@H](CO)O1)NCc1ccc(-c2ccccc2)cc1,inactive
11,C[C@@H]1CN([C@@H](C)CO)C(=O)Cc2cc(NC(=O)Nc3ccc(F)cc3)ccc2O[C@@H]1CN(C)Cc1ccc(C(=O)Nc2ccccc2N)cc1,active
12,COC(=O)C1=C(C)NC(C)=C(C(=O)OC)C1c1ccccc1[N+](=O)[O-],inactive
13,C[C@H](CO)N1C[C@H](C)[C@H](CN(C)C(=O)Nc2cccc3ccccc23)Oc2ncc(-c3cccc(C(F)(F)F)c3)cc2C1=O,inactive
14,COc1ccc(NC(=O)N(C)C[C@H]2Oc3ccc(NS(=O)(=O)c4cn(C)cn4)cc3CC(=O)N([C@H](C)CO)C[C@H]2C)cc1,inactive
15,CCS(=O)(=O)NCc1nccc(N(C)C)n1,inactive
16,C[C@@H]1CN([C@H](C)CO)S(=O)(=O)c2ccc(Br)cc2O[C@H]1CN(C)CC1CCOCC1,inactive
17,C[C@H]1CN([C@@H](C)CO)C(=O)Cc2cc(NC(=O)CCC(F)(F)F)ccc2O[C@@H]1CN(C)C(=O)Nc1cccc2ccccc12,inactive
18,C[C@H]1CN([C@@H](C)CO)C(=O)c2cc(NC(=O)Nc3ccc(F)cc3)ccc2O[C@H]1CN(C)Cc1ccc(-c2ccccc2)cc1,inactive
19,C[C@H]1CN([C@@H](C)CO)C(=O)c2cccc(NC(=O)c3nc4ccccc4s3)c2O[C@H]1CN(C)C(=O)Nc1cccc2ccccc12,inactive
20,COc1cc(CO)cc(I)c1O[C@H]1C=C(C(=O)NCCO)C[C@@H](NC[C@@H]2CCCO2)[C@@H]1O,inactive
21,O=C(Nc1nccs1)[C@@H]1[C@@H](CO)[C@@H]2Cn3c(cccc3=O)[C@H]1N2C(=O)C1CC1,inactive
22,C[C@H]1CN([C@@H](C)CO)S(=O)(=O)c2ccc(C3=CCCC3)cc2O[C@@H]1CN(C)S(=O)(=O)c1cn(C)cn1,inactive
23,Cc1cccc(C)c1NC(=O)c1ccccc1C(=O)O,active
24,COc1ccc(S(=O)(=O)N(C)C[C@@H]2Oc3ccc(NC(=O)Nc4cccc5c4CCCC5)cc3CC(=O)N([C@@H](C)CO)C[C@@H]2C)cc1Cl,inactive
25,CCCNC(=O)C[C@@H]1CC[C@H]2[C@H](COc3ccc(NC(=O)c4ccc5c(c4)OCO5)cc3C(=O)N2C)O1,inactive
26,C[C@@H]1CN([C@H](C)CO)C(=O)Cc2cc(NS(=O)(=O)c3ccccc3)ccc2O[C@@H]1CN(C)Cc1ccc(Cl)c(Cl)c1,active

row,Structure (SMILES),cytotoxicity call
1,CCn1c(=S)[nH]c2ccccc21,inactive
2,COc1ccc(CN(C)C[C@H]2OCCCC[C@H](C)Oc3ccc(NC(=O)Nc4cccc5ccccc45)cc3C(=O)N([C@@H](C)CO)C[C@@H]2C)cc1,inactive
3,CN(C)CC(=O)Nc1ccc2c(c1)C(=O)N(C)[C@H]1CC[C@H](CC(=O)Nc3cccc(Cl)c3)O[C@@H]1CO2,inactive
4,NCc1ccno1,inactive
5,C[C@H]1CCCCO[C@@H](CN(C)Cc2ccc(C(F)(F)F)cc2)[C@@H](C)CN([C@@H](C)CO)C(=O)c2cc(NC(=O)Cc3ccccc3)ccc2O1,inactive
6,C[C@@H]1CN([C@@H](C)CO)C(=O)Cc2cc(NS(=O)(=O)c3cn(C)cn3)ccc2O[C@@H]1CN(C)Cc1ccc(C(=O)Nc2ccccc2N)cc1,inactive
7,C[n+]1c2cc(N)ccc2cc2ccc(N)cc21.[Cl-],active
8,C[C@H](NC(=O)N(C)C[C@@H]1OCc2ccccc2-c2c(n(C)c3ccccc23)C(=O)N([C@@H](C)CO)C[C@H]1C)c1ccccc1,inactive
9,C[C@H]1CN([C@@H](C)CO)C(=O)c2cc(C#Cc3ccccc3)cnc2O[C@@H]1CN(C)S(=O)(=O)c1ccccc1F,inactive
10,C[C@H]1CN([C@@H](C)CO)C(=O)Cc2cc(N(C)C)ccc2O[C@H]1CN(C)S(=O)(=O)c1ccc(Cl)cc1,active
11,COC(=O)C1=C(C)NC(C)=C(C(=O)NCCCN2CCC(c3ccccc3)(c3ccccc3)CC2)[C@@H]1c1ccc([N+](=O)[O-])cc1,active
12,CN(C)CC(=O)N[C@@H]1CC[C@H](CCNC(=O)C2CCC2)O[C@H]1CO,inactive
13,C[C@H](CO)N1C[C@H](C)[C@H](CN(C)S(=O)(=O)c2ccc(F)cc2)Oc2ccc(NC(=O)Cn3cnnn3)cc2C1=O,inactive
14,CC(C)NC(=O)Nc1ccc2c(c1)C(=O)N([C@H](C)CO)C[C@H](C)[C@@H](CN(C)CC1CCCCC1)OCCCC[C@H](C)O2,inactive
15,COc1ccc([Si](C)(C)[C@H]2[C@H](CC(=O)N(CCO)Cc3ccccc3)O[C@@]3(C(=O)N(C)c4c(Br)cc(C)cc43)[C@@H]2C)cc1,active
16,Cc1ccc(S(=O)(=O)N(C)C[C@H]2Oc3ccc(NC(=O)Nc4ccc(C(F)(F)F)cc4)cc3C(=O)N([C@@H](C)CO)C[C@@H]2C)cc1,inactive
17,C[C@@H]1CN([C@H](C)CO)C(=O)c2cc(NC(=O)c3ccncc3)ccc2O[C@@H]1CN(C)Cc1ccc(Oc2ccccc2)cc1,inactive
18,C[C@@H]1CN([C@@H](C)CO)C(=O)c2c(c3ccccc3n2C)-c2ccccc2CO[C@@H]1CN(C)C(=O)[C@H](C)c1ccccc1,inactive
19,COc1ccc(NC(=O)N(C)C[C@@H]2Oc3ccc(NC(=O)CCCCCC(=O)Nc4ccccc4N)cc3CC(=O)N([C@@H](C)CO)C[C@@H]2C)cc1,inactive
20,C[C@H](CO)N1C[C@H](C)[C@H](CN(C)Cc2ccc(C(=O)Nc3ccccc3N)cc2)Oc2ccc(NC(=O)Nc3cccc4ccccc34)cc2CC1=O,active
21,C[C@@H]1CN([C@H](C)CO)C(=O)Cc2cc(NC(=O)c3ccncc3)ccc2O[C@@H]1CN(C)Cc1ccc(-c2ccccc2)cc1,active
22,C[C@@H]1CCCCO[C@H](CN(C)CC2CC2)[C@@H](C)CN([C@H](C)CO)C(=O)c2cc(NC(=O)Nc3ccc(F)cc3)ccc2O1,inactive
23,CCCCCOc1ccc(-c2cc(-c3ccc(C(=O)N[C@H]4C[C@@H](O)[C@@H](O)NC(=O)[C@H]5[C@@H](O)[C@@H](C)CN5C(=O)[C@H]([C@@H](O)CC(N)=O)NC(=O)[C@H]([C@@H](O)[C@@H](O)c5ccc(O)c(OS(=O)(=O)O)c5)NC(=O)[C@H]5C[C@@H](O)CN5C(=O)[C@H]([C@@H](C)O)NC4=O)cc3)no2)cc1,inactive
24,Cc1noc(C)c1NC(=O)Nc1ccc2c(c1)CC(=O)N([C@H](C)CO)C[C@@H](C)[C@H](CN(C)Cc1ccc(C(F)(F)F)cc1)O2,inactive
25,CC(Cc1ccc(O)c(O)c1)C(C)Cc1ccc(O)c(O)c1 (stereo unspecified),inactive
26,CO[C@H]1CN(C)C(=O)c2ccc(NC(=O)NC(C)C)cc2OC[C@@H](C)N(Cc2ccc(-c3ccccn3)cc2)C[C@@H]1C,inactive

row,Structure (SMILES),cytotoxicity call
1,COc1ccc2c3c(n(c2c1)C)[C@@H](CO)N(C[C@]13CCN(CC1)Cc1ccccc1F)C(=O)Nc1ccc(cc1)F,active
2,COc1ccc(C(=O)CC(=O)c2ccc(C(C)(C)C)cc2)cc1,inactive
3,Cc1ccc(S(=O)(=O)Nc2ccc3c(c2)C(=O)N([C@@H](C)CO)C[C@@H](C)[C@@H](CN(C)CC2CCCCC2)OCCCC[C@H](C)O3)cc1,inactive
4,C[C@H](CO)N1C[C@H](C)[C@@H](CN(C)Cc2ccc(-c3ccccc3)cc2)Oc2ccc(NC(=O)c3ccncc3)cc2CC1=O,inactive
5,C[C@H](CO)N1C[C@H](C)[C@H](CN(C)Cc2ccc(-c3ccccc3)cc2)Oc2ccc(NS(=O)(=O)c3ccccc3)cc2CC1=O,active
6,COc1cc2nc(N3CCCN(Cc4ccccc4)CC3)nc(NC3CCN(Cc4ccccc4)CC3)c2cc1OC,active
7,O=C1/C(=C/c2cn(-c3ccccc3)nc2-c2ccc(OCc3ccc(Cl)cc3)cc2)SC(=S)N1CCS(=O)(=O)O,inactive
8,Cc1noc(C)c1NC(=O)Nc1ccc2c(c1)CC(=O)N([C@@H](C)CO)C[C@H](C)[C@@H](CN(C)Cc1ccc(C(=O)Nc3ccccc3N)cc1)O2,inactive
9,CNC[C@@H]1Oc2ccc(NC(=O)Cn3cnnn3)cc2CC(=O)N([C@@H](C)CO)C[C@@H]1C,inactive
10,OCCN1CCN(c2ncnc3c2ncn3[C@H]2CN(Cc3cccc(C(F)(F)F)c3)C[C@@H](CO)O2)CC1,inactive
11,COc1ccc(S(=O)(=O)N(C)C[C@H]2Oc3ccc(NS(=O)(=O)c4cn(C)cn4)cc3C(=O)N([C@H](C)CO)C[C@@H]2C)cc1,inactive
12,C[C@H](N[P@@](=O)(OC[C@H]1O[C@@H](n2ccc(N)nc2=O)C(F)(F)[C@@H]1O)Oc1ccccc1)C(=O)OCc1ccccc1,inactive
13,COc1ccc(C#Cc2ccc([C@H]3[C@H](CO)N4CCCCN(S(=O)(=O)c5cn(C)cn5)C[C@@H]34)cc2)cc1,inactive
14,N=C(N)N1CCc2ccccc2C1.O=S(=O)(O)O,inactive
15,C=CCOC(=O)[C@@H]1[C@H]2C(=O)O[C@H](c3ccccc3)[C@H](c3ccccc3)N2[C@H](c2ccc(OCCOC(=O)[C@@H]3C[C@@H]4C(=O)N[C@@H](CC(C)C)C(=O)N4[C@@H]3c3ccc(O)cc3)cc2)[C@@]12C(=O)Nc1ccc(I)cc12,inactive
16,CCCC[C@@H](C#N)c1ccccn1,inactive
17,C[C@@H]1CN([C@@H](C)CO)C(=O)Cc2cc(NS(=O)(=O)c3ccc(Cl)cc3)ccc2O[C@@H]1CN(C)Cc1ccc(C(F)(F)F)cc1,active
18,C[C@H](CO)N1C[C@H](C)[C@@H](CN(C)Cc2ccc(C(F)(F)F)cc2)OCCCC[C@H](C)Oc2ccc(NC(=O)Nc3ccccc3)cc2C1=O,active
19,COc1ccc(S(=O)(=O)Nc2ccc3c(c2)C(=O)N([C@H](C)CO)C[C@@H](C)[C@H](CN(C)C(=O)C2CCCCC2)OCCCC[C@H](C)O3)cc1,inactive
20,CNS(=O)(=O)c1cc(OC)ccc1OC,inactive
21,CC(C)NC(=O)Nc1ccc2c(c1)CC(=O)N([C@H](C)CO)C[C@@H](C)[C@@H](CN(C)S(=O)(=O)c1ccc(Cl)cc1)O2,inactive
22,C[C@H](CO)N1C[C@H](C)[C@@H](CN(C)CC2CC2)Oc2ccc(NS(=O)(=O)c3cccs3)cc2CC1=O,inactive
23,COCC#Cc1ccc2c(c1)O[C@H](CN(C)S(=O)(=O)c1cccc(OC)c1)[C@H](C)CN([C@H](C)CO)S2(=O)=O,inactive
24,CCc1nc2ccc(C(=O)Nc3cc(-c4ccccc4)ccc3OC)cn2c1N(C)C(=O)Cc1ccccc1,inactive
